The values that follow come from ChEMBL document CHEMBL4296182, “CO-ADD screening of NIH NCI Diversity Set V”.

For part of these data: Entries with a potency or affinity are not part of this list.

The test system of one assay is Staphylococcus aureus. The assay can be described thus: Antibacterial activity against Staphylococcus aureus MRSA ATCC 43300 (CO-ADD:GP_020); MIC in CAMBH media using NBS plates, by Resazurin F(560/590). Particulars: Concentration 20 uM, ASSAY_TEST Inhibition of Bacterial Growth, detection method Resazurin, Fluorescence (ex560/em590), MEDIA CAMHB, plate type 384well, CORNING #3640, time 18 hr. It is filed as functional. (The colour change of resazurin is a common sign of viable cells or microbes.)

The next assay has as its system Acinetobacter baumannii. The assay can be described thus: Antibacterial activity against Acinetobacter baumannii ATCC 19606 (CO-ADD:GN_034); MIC in CAMBH media using NBS plates, by Resazurin F(560/590). It is filed as functional. Particulars: Concentration 20 uM, ASSAY_TEST Inhibition of Bacterial Growth, detection method Resazurin, Fluorescence (ex560/em590), MEDIA CAMHB, plate type 384well, CORNING #3640, time 18 hr.

The next assay deals with Escherichia coli. The assay can be described thus: Antibacterial activity against Escherichia coli ATCC 25922 (CO-ADD:GN_001); MIC in CAMBH media using NBS plates, by Resazurin F(560/590). It is filed as functional. Particulars: Concentration 20 uM, ASSAY_TEST Inhibition of Bacterial Growth, detection method Resazurin, Fluorescence (ex560/em590), MEDIA CAMHB, plate type 384well, CORNING #3640, time 18 hr.

Another assay concerns Klebsiella pneumoniae. Particulars: Concentration 20 uM; ASSAY_TEST Inhibition of Bacterial Growth; detection method Absorption (OD600); MEDIA CAMHB; plate type 384well; NBS; CORNING #3640; time 18 hr.
In a further assay the test system is Candida albicans. Particulars: 20 µM.
A further assay has as its system Cryptococcus neoformans. Particulars: Concentration 20 uM; ASSAY_TEST Inhibition of Fungal Growth; detection method Resazurin; Absorption (OD600-OD570); plate type 384well; NBS; CORNING #3640.

For orientation: Inhibition means the relative decrease from the control value, in per cent. Take `NC(=O)c1ccc(Cl)c2ccccc12`: the Inhibition in the assay with Staphylococcus aureus was 11.2%; in the assay with Acinetobacter baumannii, -9.07%; in the assay with Escherichia coli, 13.67%; with Klebsiella pneumoniae, 7.47%; in the assay on Candida albicans, 6.64%; in the assay with Cryptococcus neoformans, -4.82%.

Take `CC1=CC(=C2C=CC(=O)C=C2)C=C(C)N1C`: the Inhibition was 0.37% in the assay on Staphylococcus aureus; -6.52% in the assay on Acinetobacter baumannii; 4.86% with Escherichia coli; -4.58% with Klebsiella pneumoniae; 4.83% in the assay on Candida albicans; -12.1% with Cryptococcus neoformans.

In the case of `CCOC(=O)CCC1(C(=O)OC)C(=O)CCCCC/C=C/1C(=O)OC` (stereo not given), the Inhibition with Staphylococcus aureus was 9.69%; with Acinetobacter baumannii, 9.62%; in the assay on Escherichia coli it was -17.88%; in the assay with Klebsiella pneumoniae, 8.19%; with Candida albicans, 7.46%; in the assay with Cryptococcus neoformans, 18.91%.

For the compound `Cc1nnc(Cc2ccccc2)c2[nH]nc(C)c12`, the Inhibition in the assay with Staphylococcus aureus is 16.17%; in the assay on Acinetobacter baumannii, 11.32%; with Escherichia coli, 1.75%; in the assay with Klebsiella pneumoniae it was 14.15%; in the assay with Candida albicans, 5.79%; in the assay with Cryptococcus neoformans, -4.44%.

`O=C(O)Cc1sc(O)nc1O`: the Inhibition in the assay with Staphylococcus aureus was 3.49%; in the assay with Acinetobacter baumannii it was -13.46%; with Escherichia coli it was 1.48%; with Klebsiella pneumoniae, 28.66%; with Candida albicans it was 28.5%; in the assay with Cryptococcus neoformans, -2.77%.

`NC(=O)CCC(C(=O)O)N1C(=O)C2C3CCC(C3)C2C1=O` (stereo not given): the Inhibition in the assay with Staphylococcus aureus is -3.52%; in the assay on Acinetobacter baumannii, -4.02%; in the assay on Escherichia coli, -8.27%; in the assay with Klebsiella pneumoniae, 4.97%; in the assay on Candida albicans, 2.39%; in the assay with Cryptococcus neoformans, -5.24%.

Regarding `CCOC(=O)c1[nH]c(CO)c(C(=O)OCC)c1C`, the Inhibition with Staphylococcus aureus was 12.97%; with Acinetobacter baumannii, 11.05%; with Escherichia coli it was 2.06%; in the assay with Klebsiella pneumoniae it was 19.54%; in the assay with Candida albicans it was 9.36%; in the assay with Cryptococcus neoformans, -4.6%.

For the compound `O=C(O)CCNC1CCCCC1`, the Inhibition in the assay on Staphylococcus aureus was 7.12%; in the assay on Acinetobacter baumannii, -7.34%; in the assay on Escherichia coli it was 6.52%; with Klebsiella pneumoniae, 12.82%; with Candida albicans, 3.1%; in the assay on Cryptococcus neoformans, -1.65%.

As for `NC(=O)SCC(=O)Nc1ccccc1C(=O)O`, the Inhibition in the assay on Staphylococcus aureus is 2.18%; in the assay on Acinetobacter baumannii, 6.48%; in the assay with Escherichia coli, -0.39%; in the assay with Klebsiella pneumoniae, 23.65%; in the assay on Candida albicans, 9.98%; in the assay on Cryptococcus neoformans, -3.81%.

On to `O=C(O)c1ccccc1-n1c2ccccc2c2ccccc21`, for which the Inhibition with Staphylococcus aureus is 10.38%; in the assay on Acinetobacter baumannii it was 6.58%; in the assay with Escherichia coli, 7.31%; with Klebsiella pneumoniae, 10.24%; in the assay on Candida albicans it was 4.15%; with Cryptococcus neoformans, -5.74%.

With `Cc1cccnc1N=C(S)Nc1ncccc1C`, the Inhibition is 10.58% in the assay on Staphylococcus aureus; 20.87% in the assay on Acinetobacter baumannii; 9.06% in the assay with Escherichia coli; 23.76% with Klebsiella pneumoniae; 3.55% with Candida albicans; -10.6% in the assay on Cryptococcus neoformans.

On to `NS(=O)(=O)c1ccc(/N=N/c2c(O)c(C(=O)O)cc3ccccc23)cc1`, for which the Inhibition with Staphylococcus aureus is -3.85%; in the assay on Acinetobacter baumannii it was 10.2%; in the assay on Escherichia coli it was -7.6%; with Klebsiella pneumoniae it was 18.16%; in the assay with Candida albicans it was -3.08%; in the assay with Cryptococcus neoformans, -0.96%.

With `Cc1cc(=O)oc2cc(OS(C)(=O)=O)ccc12`, the Inhibition in the assay on Staphylococcus aureus is -6.24%; in the assay with Acinetobacter baumannii it was -3.66%; in the assay with Escherichia coli, 13.01%; in the assay on Klebsiella pneumoniae, 7.19%; in the assay with Candida albicans, 0.46%; with Cryptococcus neoformans, -11.39%.

For `ClC(Cl)(Cl)C1=Nc2c(nnn2Cc2ccccc2)CN1`, the Inhibition in the assay with Staphylococcus aureus is 1.51%; with Acinetobacter baumannii, 7.83%; in the assay with Escherichia coli, 14.39%; in the assay with Klebsiella pneumoniae, 3.07%; in the assay on Candida albicans, -3.28%; in the assay with Cryptococcus neoformans, -12.54%.

Take `COc1cccc(OCC(O)CN2CCN(c3ccccc3)CC2)c1` (stereo not given): the Inhibition in the assay on Staphylococcus aureus is 10.13%; with Acinetobacter baumannii, -11.48%; with Escherichia coli it was -4.05%; in the assay with Klebsiella pneumoniae it was 23.2%; in the assay on Candida albicans it was -2.19%; with Cryptococcus neoformans, -13.63%.

As to `COc1cc(NC(=O)CCl)ccc(=O)c1`, the Inhibition was -5.48% with Staphylococcus aureus; 6.09% with Acinetobacter baumannii; 9.48% in the assay on Escherichia coli; 4.54% with Klebsiella pneumoniae; 1.92% with Candida albicans; -8.46% in the assay with Cryptococcus neoformans.

`Nc1nc(O)c2ncn(C3CCCC3)c2n1`: the Inhibition is 3.29% in the assay on Staphylococcus aureus; -9.23% in the assay with Acinetobacter baumannii; 3.79% in the assay with Escherichia coli; 16.95% in the assay on Klebsiella pneumoniae; -0.06% in the assay on Candida albicans; -9.03% in the assay on Cryptococcus neoformans.

As to `CC(=O)OCC1OC(COC(C)=O)(c2ccc(C)cc2)C(OC(C)=O)C1OC(C)=O` (stereo not given), the Inhibition in the assay with Staphylococcus aureus was -7.68%; with Acinetobacter baumannii, -11.43%; in the assay on Escherichia coli, 15.38%; in the assay on Klebsiella pneumoniae it was 10.58%; in the assay on Candida albicans, -0.8%; in the assay with Cryptococcus neoformans, -5.49%.

With `Cc1cc(C)n(C(=N)NC(=O)c2ccccc2)n1`, the Inhibition in the assay on Staphylococcus aureus was 12.05%; with Acinetobacter baumannii, 6.54%; in the assay with Escherichia coli it was -0.32%; in the assay on Klebsiella pneumoniae, 6.77%; with Candida albicans, 6.7%; in the assay on Cryptococcus neoformans, -12%.

For `CCCCN1C(=O)CC(C(=O)OCC)=C1C`, the Inhibition in the assay on Staphylococcus aureus is -5.09%; with Acinetobacter baumannii it was -15.76%; with Escherichia coli, -0.5%; with Klebsiella pneumoniae it was -4.24%; with Candida albicans, 1.93%; with Cryptococcus neoformans it was -4.18%.

For `Cc1cc(=O)n2nc(-c3ccc(C(C)(C)C)cc3)cc2[nH]1`, the Inhibition was 15.3% in the assay on Staphylococcus aureus; 0.45% in the assay on Acinetobacter baumannii; 6.17% in the assay with Escherichia coli; 14.85% in the assay on Klebsiella pneumoniae; 4.49% in the assay with Candida albicans; -5.87% in the assay with Cryptococcus neoformans.

Take `Cc1cn(C2CC(O)C(CO)O2)c(=O)n(Cc2ccccc2)c1=O` (stereo not given): the Inhibition is 4.94% in the assay with Staphylococcus aureus; 6.87% with Acinetobacter baumannii; 7.7% with Escherichia coli; 11.99% with Klebsiella pneumoniae; 1.89% in the assay on Candida albicans; -13.31% in the assay on Cryptococcus neoformans.

Regarding `Cc1cc(O)cc2c1[C@H]1CC[C@]3(C)C(=O)CC[C@H]3[C@@H]1C=C2`, the Inhibition in the assay with Staphylococcus aureus is 24.45%; in the assay on Acinetobacter baumannii, 13.8%; in the assay on Escherichia coli, 29.29%; with Klebsiella pneumoniae it was -0.57%; in the assay with Candida albicans, 12.1%; in the assay with Cryptococcus neoformans, -1.77%.

`CCCCCC(=O)C(=O)c1ccc(O)cc1O`: the Inhibition is 10.4% in the assay with Staphylococcus aureus; 8.8% in the assay with Acinetobacter baumannii; -2.2% in the assay on Escherichia coli; 16.02% in the assay on Klebsiella pneumoniae; 6.66% in the assay on Candida albicans; -6.56% with Cryptococcus neoformans.

Regarding `O=C(O)/C(Cc1c[nH]nn1)=N\O`, the Inhibition with Staphylococcus aureus is -3.12%; in the assay on Acinetobacter baumannii it was -10.75%; with Escherichia coli it was 6.44%; with Klebsiella pneumoniae it was 7.49%; in the assay with Candida albicans it was 2.24%; in the assay with Cryptococcus neoformans, -5.01%.
